Measured values taken from PubChem BioAssay (NCATS).
Values joined by “and” are separate entries in the source; they are usually repeats but may differ in a detail not shown here. Equal values may be shown once. Values without a mark were called inactive. Inconclusive results are not listed. A call without a number means that no potency is given here. Active and inactive are the calls of the source. Unless noted, the call rests on the fitted dose curve; in most records, active means well fitted curve in the direction sought with a large enough effect; inconclusive means small, poorly fitted or top-dose-only effect, or another doubt; inactive means no such curve, though single readings can be large; an effect the other way counts as inactive or inconclusive.

Columns and labels:
Hek293T = test: Primary qHTS to identify gynecologic anti-cancer compounds using libraries of approved drugs and bioactive compounds (AID 1345084); conditions: Gynecologic cancer cell panel viability, ATPlite luminescence, 48 h, control line for the selectivity index; series mostly up to 57.5 µM; further: nearly all actives have a fitted effect of over 55% in size
In short: (§1)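 Cells, 1,000 per well, plated 16 h, then exposed 48 h at 37 C to compounds. Viability by ATPlite luminescence after 15 min at room temperature.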

JEG-3 = test: as above; conditions: Gynecologic cancer cell panel viability, ATPlite luminescence, 48 h; series mostly up to 57.5 µM
In short: as §1

OV90 = test: as above; conditions: Gynecologic cancer cell panel viability, ATPlite luminescence, 48 h; series mostly up to 57.5 µM
In short: as §1

PA-1 = test: as above; conditions: Gynecologic cancer cell panel viability, ATPlite luminescence, 48 h; series mostly up to 57.5 µM
In short: as §1

SKOV3 = test: as above; conditions: Gynecologic cancer cell panel viability, ATPlite luminescence, 48 h; series mostly up to 57.5 µM
In short: as §1

Tov-21-G = test: as above; conditions: Gynecologic cancer cell panel viability, ATPlite luminescence, 48 h; series mostly up to 57.5 µM
In short: as §1

Tov112D = test: as above; conditions: Gynecologic cancer cell panel viability, ATPlite luminescence, 48 h; series mostly up to 57.5 µM
In short: as §1

[1] = Drug repurposing screens with cells derived from glioblastoma tumor samples (AID 1345199); conditions: GBM patient neurospheres viability, ATP luminescence, 48 h; further: nearly all actives have a fitted effect of over 40% in size; further: potency means the concentration at half of the fitted maximal effect
In short: (§2)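 Primary testing used CD133+ neurospheres from four GBM patients, seven concentrations, 48 h exposure and ATP-based viability; confirmation added three slower-growing patient lines.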

astro = test: as above; conditions: viability, ATP luminescence, 48 h; series mostly up to 45.9 µM
In short: as §2

[2] = target: Nuclear receptor subfamily 1 group I member 2 (Rattus norvegicus) (UniProt Q9R1A7); test: qHTS assay for small molecule activators of the rat pregnane X receptor (rPXR) signaling pathway (AID 651751; call rule not given here); conditions: rPXR reporter cells, luciferase (One-Glo), 24 h
Sequence of Nuclear receptor subfamily 1 group I member 2 (Rattus norvegicus) (Q9R1A7 whole entry, looked up): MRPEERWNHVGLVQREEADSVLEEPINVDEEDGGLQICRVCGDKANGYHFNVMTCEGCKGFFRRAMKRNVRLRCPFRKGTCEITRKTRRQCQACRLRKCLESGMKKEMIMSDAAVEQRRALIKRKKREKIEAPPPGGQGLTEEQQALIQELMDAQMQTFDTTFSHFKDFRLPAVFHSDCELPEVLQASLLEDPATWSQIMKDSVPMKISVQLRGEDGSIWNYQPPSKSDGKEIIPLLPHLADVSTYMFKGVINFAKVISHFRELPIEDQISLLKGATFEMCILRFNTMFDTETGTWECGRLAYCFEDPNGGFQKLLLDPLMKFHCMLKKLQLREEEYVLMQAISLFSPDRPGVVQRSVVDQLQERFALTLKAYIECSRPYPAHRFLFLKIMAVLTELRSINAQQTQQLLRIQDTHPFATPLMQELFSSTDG

[3] = qHTS assay for small molecule activators of the human pregnane X receptor (PXR) signaling pathway (AID 720659; call rule not given here)
[4] = at 45.9 µM (top of the series), tumour line B
[5] = at 45.9 µM (top of the series), tumour line D
[6] = at 20 µM (top of the series), tumour line C
[7] = at 21.2 µM (top of the series), tumour line B
[8] = at 21.2 µM (top of the series), tumour line D
[9] = at 46 µM (top of the series), tumour line A
[10] = at 46.1 µM (top of the series), tumour line C

Compound	outcome (Hek293T)	outcome (JEG-3)	Potency (OV90)	outcome (PA-1)	outcome (SKOV3)	outcome (Tov-21-G)	outcome (Tov112D)	activity, negative = cell killing [1, 4]	activity, negative = cell killing [1, 5]	Potency ([1]; tumour line A)	outcome (astro)	activity, negative = cell killing [1, 6]	activity, negative = cell killing [1, 7]	activity, negative = cell killing [1, 8]	activity, negative = cell killing [1, 9]	activity, negative = cell killing [1, 10]	max response [2]	outcome [3]
Cc1cc(-n2nc3ccc(Cl)cc3n2)c(O)c(C(C)(C)C)c1	inactive	inactive	inactive	inactive	inactive	inactive	inactive	-1.32%	-14.3%	7.94 µM (active)	inactive	–	–	–	–	–	–	–
C=CCOc1ccccc1OCC(O)CNC(C)C (centres undefined)	inactive	inactive	inactive	inactive	inactive	inactive	inactive	–	–	–	inactive	-4.31%	1.37%	-11.5%	–	–	–	–
O=C(c1ccccc1)C(O)c1ccccc1 (centres undefined)	inactive	inactive	inactive	inactive	inactive	inactive	inactive	4.63%	-16.7%	–	inactive	–	–	–	-19%	-3.13%	4.81% and 0.908%	inactive
CC(=O)SC[C@@H](Cc1ccccc1)C(=O)NCC(=O)OCc1ccccc1	inactive	inactive	inactive	inactive	inactive	inactive	inactive	–	–	–	inactive	2.42%	-12.3%	-8.77%	–	–	–	–
Cc1c(C(=O)NCCO)[n+](=O)c2ccccc2n1[O-]	inactive	inactive	inactive	inactive	inactive	inactive	inactive	-6.85%	-27.6%	–	inactive	–	–	–	-29.3%	-6.62%	1.89%	inactive
CC(=O)Nc1ccc(C(=O)O)cc1	inactive	inactive	inactive	inactive	inactive	inactive	inactive	-15.7%	14.1%	–	inactive	–	–	–	-33.2%	-22.1%	0.613%	inactive
NCc1ccc(S(N)(=O)=O)cc1	inactive	inactive	inactive	inactive	inactive	inactive	inactive	–	–	–	inactive	8.51%	-1.96%	-7.46%	–	–	–	–
C=CCNC(N)=S	inactive	inactive	inactive	inactive	inactive	inactive	inactive	-3.35%	-8.91%	–	inactive	–	–	–	-13.7%	-3.97%	-5.15%	inactive
C[C@@H](N)C(=O)O	inactive	inactive	inactive	inactive	inactive	inactive	inactive	-7.83%	-21.5%	–	inactive	–	–	–	–	15%	–	–
NS(=O)(=O)c1ccc(NC(=O)CCC(=O)O)cc1	inactive	inactive	inactive	inactive	inactive	inactive	inactive	-12.7%	0.766%	–	inactive	–	–	–	–	-4.81%	–	–
Cc1ccc(S(=O)(=O)NC(=O)NC2CCCCC2)cc1	inactive	inactive	inactive	inactive	inactive	inactive	inactive	-0.759%	4.18%	–	inactive	–	–	–	–	-11.1%	–	–
C[N+](C)(C)CC(O)CC(=O)[O-] (centres undefined)	inactive	inactive	inactive	inactive	inactive	inactive	inactive	-2.63%	-13.3%	–	inactive	–	–	–	–	-12.8%	–	–
C[N+](C)(C)CC[N+]1(C)Cc2c(Cl)c(Cl)c(Cl)c(Cl)c2C1	inactive	inactive	inactive	inactive	inactive	inactive	inactive	-5.4%	-17.9%	–	inactive	–	–	–	–	-19.9%	–	–
NS(=O)(=O)c1cc(C2(O)NC(=O)c3ccccc32)ccc1Cl (centres undefined)	inactive	inactive	inactive	inactive	inactive	inactive	inactive	–	–	–	inactive	3.89%	6.28%	-20.6%	–	–	–	–
Cc1ccc(C(C)C)c(O)c1	inactive	inactive	inactive	inactive	inactive	inactive	inactive	-5.11%	-0.376%	–	inactive	–	–	–	-10.8%	0.583%	-0.755%	inactive
CCN(CC)C(=O)c1cccc(C)c1	inactive	inactive	inactive	inactive	inactive	inactive	inactive	-13.5%	-4.13%	–	–	–	–	–	-18.8%	-13.4%	1.44% and 0.626%	inactive
O=C1c2ccccc2S(=O)(=O)N1CCCCN1CCN(c2ncccn2)CC1	inactive	inactive	inactive	inactive	inactive	inactive	inactive	1.94%	-19.1%	–	inactive	–	–	–	–	-25.2%	–	–
